Our source for the binding signal values is PMC7862700, “An all-to-all approach to the identification of sequence-specific readers for epigenetic DNA modifications on cytosine”.

Assay in all cases: DAPPL (digital affinity profiling via proximity ligation, sequencing); 10 mM Tris-HCl pH 7.5, 50 mM NaCl, 1 mM DTT, 4% glycerol, room temperature, 30 min; GST-TFs on glutathione beads, 16-mer random dsDNA library, 0.1% formaldehyde crosslink after washing; high values mean tight binding
The target of assay [1] is T1, FLI1 (Homo sapiens, UniProt Q01543 1-452).
T1 sequence: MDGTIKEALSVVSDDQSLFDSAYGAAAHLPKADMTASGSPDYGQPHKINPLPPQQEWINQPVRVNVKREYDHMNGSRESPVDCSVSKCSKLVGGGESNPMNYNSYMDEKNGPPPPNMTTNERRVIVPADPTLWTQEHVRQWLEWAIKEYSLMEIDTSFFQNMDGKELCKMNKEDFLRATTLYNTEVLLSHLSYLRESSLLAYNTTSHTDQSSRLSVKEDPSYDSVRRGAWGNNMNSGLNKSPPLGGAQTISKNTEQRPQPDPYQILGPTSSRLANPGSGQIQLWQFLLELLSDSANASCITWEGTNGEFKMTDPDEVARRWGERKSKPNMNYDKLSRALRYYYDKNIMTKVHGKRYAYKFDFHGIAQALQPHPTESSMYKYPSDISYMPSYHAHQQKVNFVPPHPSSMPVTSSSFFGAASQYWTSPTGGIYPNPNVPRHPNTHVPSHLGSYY
The note with it: protein: recombinant; tags: N-terminal GST; dsDNA, one strand shown. A digest of the protocol:
(§1)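 The binding signal reported is, for every hexamer, its read frequency for a factor over its read frequency for the tag-only sample. Reads came from pools of yeast-expressed, GST-fused human transcription factors on glutathione beads, barcoded with DNA and mixed with that sample, which were incubated with 200 nmole of a random double-stranded 16-mer DNA library in Tris/NaCl/DTT/glycerol buffer at room temperature for 30 min. After washing, the pools were crosslinked with 0.1% formaldehyde, proximity-ligated with BsaI/T4 ligase for 1 h at 37 °C, PCR-amplified and sequenced on an Illumina NextSeq500.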

In assay [2] the target is T2, ELK1 (Homo sapiens, UniProt P19419 1-428).
T2 sequence: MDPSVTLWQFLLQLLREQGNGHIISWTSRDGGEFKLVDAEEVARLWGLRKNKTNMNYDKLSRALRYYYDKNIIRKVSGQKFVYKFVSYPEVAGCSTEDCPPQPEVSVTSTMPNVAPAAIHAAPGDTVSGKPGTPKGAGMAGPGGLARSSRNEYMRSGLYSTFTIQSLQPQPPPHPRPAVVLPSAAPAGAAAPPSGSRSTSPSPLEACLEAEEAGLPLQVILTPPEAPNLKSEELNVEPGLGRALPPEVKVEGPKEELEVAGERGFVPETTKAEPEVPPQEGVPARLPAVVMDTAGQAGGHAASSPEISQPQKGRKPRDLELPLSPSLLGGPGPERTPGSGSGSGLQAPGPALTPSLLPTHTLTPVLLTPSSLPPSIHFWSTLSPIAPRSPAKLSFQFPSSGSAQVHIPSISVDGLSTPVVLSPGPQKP
To be noted: protein: recombinant; tags: N-terminal GST; dsDNA, one strand shown. A digest of the protocol: as §1

Assay [3] concerns the target T3, GABPA (Homo sapiens, UniProt Q06546 1-454).
T3 sequence: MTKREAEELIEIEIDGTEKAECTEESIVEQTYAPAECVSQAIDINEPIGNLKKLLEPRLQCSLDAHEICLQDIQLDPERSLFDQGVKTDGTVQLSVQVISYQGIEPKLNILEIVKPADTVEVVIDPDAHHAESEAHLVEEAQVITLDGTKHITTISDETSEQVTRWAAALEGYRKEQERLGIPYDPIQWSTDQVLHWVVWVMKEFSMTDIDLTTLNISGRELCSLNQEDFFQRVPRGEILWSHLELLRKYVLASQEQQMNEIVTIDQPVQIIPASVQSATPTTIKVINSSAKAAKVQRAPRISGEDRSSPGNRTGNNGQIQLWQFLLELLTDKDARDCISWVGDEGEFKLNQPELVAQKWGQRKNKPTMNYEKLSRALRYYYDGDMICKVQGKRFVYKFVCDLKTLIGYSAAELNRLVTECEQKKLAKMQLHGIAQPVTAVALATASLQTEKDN
The note with it: protein: recombinant; tags: N-terminal GST; dsDNA, one strand shown. A digest of the protocol: as §1

For assay [4], the target named is T4, ERG (Homo sapiens, UniProt P11308 1-479).
T4 sequence: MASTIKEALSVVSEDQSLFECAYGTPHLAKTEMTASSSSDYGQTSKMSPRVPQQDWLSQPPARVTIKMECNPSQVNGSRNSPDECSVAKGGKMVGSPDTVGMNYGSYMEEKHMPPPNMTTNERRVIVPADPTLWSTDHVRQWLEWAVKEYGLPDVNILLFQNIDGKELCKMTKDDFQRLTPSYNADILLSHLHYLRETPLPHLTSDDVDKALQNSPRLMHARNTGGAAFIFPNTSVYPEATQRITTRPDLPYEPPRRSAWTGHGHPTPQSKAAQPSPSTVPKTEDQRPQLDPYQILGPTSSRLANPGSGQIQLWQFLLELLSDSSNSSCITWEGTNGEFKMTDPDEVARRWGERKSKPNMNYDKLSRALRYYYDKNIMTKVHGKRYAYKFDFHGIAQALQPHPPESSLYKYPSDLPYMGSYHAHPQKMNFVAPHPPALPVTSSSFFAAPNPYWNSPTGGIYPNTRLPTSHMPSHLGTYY
To be noted: protein: recombinant; tags: N-terminal GST; dsDNA, one strand shown. An outline of the steps:
as §1

Assay [5] has as its target ELF1 (Homo sapiens, UniProt P32519 1-619). To be noted: protein: recombinant; tags: N-terminal GST; dsDNA, one strand shown. An outline of the steps:
as §1

The target of assay [6] is T5, EHF (Homo sapiens, UniProt Q9NZC4 1-300).
T5 sequence: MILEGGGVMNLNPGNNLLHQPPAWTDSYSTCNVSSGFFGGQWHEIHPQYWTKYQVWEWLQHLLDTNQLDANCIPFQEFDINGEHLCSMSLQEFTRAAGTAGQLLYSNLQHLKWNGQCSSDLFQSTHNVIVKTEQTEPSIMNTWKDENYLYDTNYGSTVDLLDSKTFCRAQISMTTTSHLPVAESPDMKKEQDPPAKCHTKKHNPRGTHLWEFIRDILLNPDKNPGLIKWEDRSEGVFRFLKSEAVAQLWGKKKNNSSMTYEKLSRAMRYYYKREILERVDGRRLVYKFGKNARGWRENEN
To be noted: protein: recombinant; tags: N-terminal GST; dsDNA, one strand shown. An outline of the steps:
as §1

Assay [7] deals with SPI1 (Homo sapiens, UniProt P17947 1-270). To be noted: protein: recombinant; tags: N-terminal GST; dsDNA, one strand shown. A digest of the protocol:
as §1

The target in assay [8] is SPIB (Homo sapiens, UniProt Q01892 1-262). The note with it: protein: recombinant; tags: N-terminal GST; dsDNA, one strand shown. A digest of the protocol: as §1
Sequence of SPIB (Q01892 whole entry): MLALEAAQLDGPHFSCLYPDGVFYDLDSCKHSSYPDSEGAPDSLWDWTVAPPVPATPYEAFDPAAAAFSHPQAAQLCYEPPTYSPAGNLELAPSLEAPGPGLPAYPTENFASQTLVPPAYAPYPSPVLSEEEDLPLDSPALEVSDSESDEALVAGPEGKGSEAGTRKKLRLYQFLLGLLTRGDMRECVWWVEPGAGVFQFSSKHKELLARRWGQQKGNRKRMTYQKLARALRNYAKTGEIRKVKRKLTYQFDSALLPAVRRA
In assay [9] the target is T6, ELK3 (Homo sapiens, UniProt P41970 1-407).
T6 sequence: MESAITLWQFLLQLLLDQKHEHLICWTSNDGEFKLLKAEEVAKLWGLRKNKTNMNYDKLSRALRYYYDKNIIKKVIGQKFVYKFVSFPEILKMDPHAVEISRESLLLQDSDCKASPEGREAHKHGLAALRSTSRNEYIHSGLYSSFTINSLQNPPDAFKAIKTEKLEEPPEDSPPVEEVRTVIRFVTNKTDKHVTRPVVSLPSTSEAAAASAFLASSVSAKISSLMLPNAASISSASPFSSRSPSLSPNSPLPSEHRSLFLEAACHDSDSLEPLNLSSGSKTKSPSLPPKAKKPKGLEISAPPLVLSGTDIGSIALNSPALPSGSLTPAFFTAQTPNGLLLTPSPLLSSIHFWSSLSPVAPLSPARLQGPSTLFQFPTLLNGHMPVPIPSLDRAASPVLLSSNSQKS
The note with it: protein: recombinant; tags: N-terminal GST; dsDNA, one strand shown. An outline of the steps:
as §1

In assay [10] the target is T7, FEV (Homo sapiens, UniProt Q99581 1-238).
T7 sequence: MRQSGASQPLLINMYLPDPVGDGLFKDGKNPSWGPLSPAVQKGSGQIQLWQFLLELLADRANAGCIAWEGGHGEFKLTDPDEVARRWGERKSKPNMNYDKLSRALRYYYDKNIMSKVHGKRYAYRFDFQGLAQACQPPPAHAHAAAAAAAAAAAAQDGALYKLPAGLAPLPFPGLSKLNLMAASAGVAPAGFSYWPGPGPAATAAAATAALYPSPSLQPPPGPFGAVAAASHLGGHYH
The note with it: protein: recombinant; tags: N-terminal GST; dsDNA, one strand shown. A digest of the protocol:
as §1

Assay [11] deals with ETV5 (Homo sapiens, UniProt P41161 1-510). The note with it: protein: recombinant; tags: N-terminal GST; dsDNA, one strand shown. A digest of the protocol:
as §1

Assay [12] deals with HSF1 (Homo sapiens, UniProt Q00613 1-529). The note with it: protein: recombinant; tags: N-terminal GST; chain copies: 3; dsDNA, one strand shown. A digest of the protocol: as §1
Sequence of HSF1 (Q00613 whole entry): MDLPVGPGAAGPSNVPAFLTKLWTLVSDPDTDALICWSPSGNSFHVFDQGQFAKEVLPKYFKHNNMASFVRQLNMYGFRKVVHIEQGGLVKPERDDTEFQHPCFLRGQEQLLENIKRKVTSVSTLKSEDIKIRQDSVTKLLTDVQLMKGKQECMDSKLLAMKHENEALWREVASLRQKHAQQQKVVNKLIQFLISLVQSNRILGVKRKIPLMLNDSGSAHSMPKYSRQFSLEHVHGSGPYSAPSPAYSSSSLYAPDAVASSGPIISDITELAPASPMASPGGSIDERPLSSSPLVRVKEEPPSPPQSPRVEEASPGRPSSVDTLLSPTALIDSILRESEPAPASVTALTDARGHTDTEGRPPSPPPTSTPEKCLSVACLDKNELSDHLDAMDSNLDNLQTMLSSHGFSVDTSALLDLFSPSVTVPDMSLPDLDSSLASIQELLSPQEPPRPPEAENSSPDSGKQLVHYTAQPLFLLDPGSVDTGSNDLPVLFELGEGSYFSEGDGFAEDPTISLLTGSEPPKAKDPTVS
Assay [13] deals with T8, SPIC (Homo sapiens, UniProt Q8N5J4 1-248).
T8 sequence: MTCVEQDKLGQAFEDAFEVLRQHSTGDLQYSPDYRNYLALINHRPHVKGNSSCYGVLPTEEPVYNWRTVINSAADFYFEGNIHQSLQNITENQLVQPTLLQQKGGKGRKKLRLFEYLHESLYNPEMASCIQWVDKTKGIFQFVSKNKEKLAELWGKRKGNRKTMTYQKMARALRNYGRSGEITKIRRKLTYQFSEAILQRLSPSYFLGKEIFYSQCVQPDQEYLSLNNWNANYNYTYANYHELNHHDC
To be noted: protein: recombinant; tags: N-terminal GST; dsDNA, one strand shown. An outline of the steps: as §1

Assay [14] has as its target ELF4 (Homo sapiens, UniProt Q99607 1-663). The note with it: protein: recombinant; tags: N-terminal GST; dsDNA, one strand shown. A digest of the protocol:
as §1

Assay [15] concerns the target T9, ELK4 (Homo sapiens, UniProt P28324-2 1-405).
T9 sequence: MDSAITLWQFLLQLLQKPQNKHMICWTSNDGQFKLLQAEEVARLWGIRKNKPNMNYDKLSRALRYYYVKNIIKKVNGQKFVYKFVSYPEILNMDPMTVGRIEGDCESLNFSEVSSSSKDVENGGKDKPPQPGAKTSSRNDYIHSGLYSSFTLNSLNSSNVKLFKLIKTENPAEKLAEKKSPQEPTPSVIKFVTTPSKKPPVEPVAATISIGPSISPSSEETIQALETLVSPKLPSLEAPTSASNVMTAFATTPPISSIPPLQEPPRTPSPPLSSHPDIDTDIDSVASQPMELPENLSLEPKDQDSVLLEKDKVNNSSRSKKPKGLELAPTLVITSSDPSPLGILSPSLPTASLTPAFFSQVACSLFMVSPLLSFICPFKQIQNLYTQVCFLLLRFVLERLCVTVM
To be noted: protein: recombinant; tags: N-terminal GST; dsDNA, one strand shown. An outline of the steps:
as §1

The target of assay [16] is T10, ELF3 (Homo sapiens, UniProt P78545 1-371).
T10 sequence: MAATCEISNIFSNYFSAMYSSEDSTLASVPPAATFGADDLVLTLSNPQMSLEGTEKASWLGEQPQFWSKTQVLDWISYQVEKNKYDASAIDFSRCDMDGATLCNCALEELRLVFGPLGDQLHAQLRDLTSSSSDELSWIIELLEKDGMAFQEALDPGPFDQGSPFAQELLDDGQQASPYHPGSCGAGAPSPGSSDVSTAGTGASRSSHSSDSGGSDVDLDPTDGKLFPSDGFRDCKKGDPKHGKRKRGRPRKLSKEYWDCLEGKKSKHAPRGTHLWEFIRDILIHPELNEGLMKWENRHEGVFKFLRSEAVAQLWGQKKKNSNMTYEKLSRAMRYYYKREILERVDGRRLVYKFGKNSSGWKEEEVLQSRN
The note with it: protein: recombinant; tags: N-terminal GST; dsDNA, one strand shown. A digest of the protocol: as §1

Assay [17] concerns the target CRX (Homo sapiens, UniProt O43186 1-299). To be noted: protein: recombinant; tags: N-terminal GST; dsDNA, one strand shown. A digest of the protocol: as §1
Assay [18] concerns the target ETV1 (Homo sapiens, UniProt P50549 1-477). To be noted: protein: recombinant; tags: N-terminal GST; dsDNA, one strand shown. An outline of the steps:
as §1

Sequence of ETV5 (P41161 whole entry): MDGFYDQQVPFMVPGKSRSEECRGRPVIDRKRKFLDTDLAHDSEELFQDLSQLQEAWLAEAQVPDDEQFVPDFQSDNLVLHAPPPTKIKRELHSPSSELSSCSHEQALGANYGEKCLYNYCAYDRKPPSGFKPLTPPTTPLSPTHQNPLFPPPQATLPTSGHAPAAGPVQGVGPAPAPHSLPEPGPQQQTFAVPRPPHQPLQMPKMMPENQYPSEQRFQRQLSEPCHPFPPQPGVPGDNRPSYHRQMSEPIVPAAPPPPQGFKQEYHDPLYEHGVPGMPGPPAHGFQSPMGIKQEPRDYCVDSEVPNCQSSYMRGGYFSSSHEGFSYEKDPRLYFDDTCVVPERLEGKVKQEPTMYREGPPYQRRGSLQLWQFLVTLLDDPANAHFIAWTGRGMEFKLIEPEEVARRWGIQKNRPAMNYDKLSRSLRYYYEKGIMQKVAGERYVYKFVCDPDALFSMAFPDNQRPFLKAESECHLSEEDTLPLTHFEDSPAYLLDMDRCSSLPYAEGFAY
Sequence of CRX (O43186 whole entry): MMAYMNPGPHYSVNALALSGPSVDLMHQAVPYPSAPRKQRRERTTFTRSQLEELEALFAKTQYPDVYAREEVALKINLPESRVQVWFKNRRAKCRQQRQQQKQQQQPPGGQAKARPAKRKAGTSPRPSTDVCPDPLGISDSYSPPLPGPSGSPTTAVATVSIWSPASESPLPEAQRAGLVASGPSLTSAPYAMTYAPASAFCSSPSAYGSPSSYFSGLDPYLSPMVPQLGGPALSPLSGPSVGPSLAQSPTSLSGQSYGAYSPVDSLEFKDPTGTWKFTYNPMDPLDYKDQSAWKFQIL
Sequence of ELF4 (Q99607 whole entry): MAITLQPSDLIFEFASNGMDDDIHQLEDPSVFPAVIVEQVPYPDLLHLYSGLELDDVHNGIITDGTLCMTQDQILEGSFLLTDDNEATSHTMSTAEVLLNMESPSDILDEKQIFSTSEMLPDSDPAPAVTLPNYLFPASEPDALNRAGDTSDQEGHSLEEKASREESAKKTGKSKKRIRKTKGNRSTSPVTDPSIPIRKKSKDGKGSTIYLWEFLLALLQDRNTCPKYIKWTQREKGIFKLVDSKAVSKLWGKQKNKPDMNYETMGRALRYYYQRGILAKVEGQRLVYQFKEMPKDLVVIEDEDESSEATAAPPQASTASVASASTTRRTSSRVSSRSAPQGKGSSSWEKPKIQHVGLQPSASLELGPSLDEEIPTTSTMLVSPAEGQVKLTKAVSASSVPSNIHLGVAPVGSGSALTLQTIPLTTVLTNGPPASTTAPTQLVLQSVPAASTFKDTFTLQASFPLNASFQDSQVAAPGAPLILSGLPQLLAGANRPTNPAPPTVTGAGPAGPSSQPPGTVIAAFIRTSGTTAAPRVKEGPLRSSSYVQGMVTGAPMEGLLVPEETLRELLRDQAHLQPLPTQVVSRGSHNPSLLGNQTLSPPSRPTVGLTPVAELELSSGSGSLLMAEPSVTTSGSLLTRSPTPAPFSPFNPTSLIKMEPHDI
Sequence of ETV1 (P50549 whole entry): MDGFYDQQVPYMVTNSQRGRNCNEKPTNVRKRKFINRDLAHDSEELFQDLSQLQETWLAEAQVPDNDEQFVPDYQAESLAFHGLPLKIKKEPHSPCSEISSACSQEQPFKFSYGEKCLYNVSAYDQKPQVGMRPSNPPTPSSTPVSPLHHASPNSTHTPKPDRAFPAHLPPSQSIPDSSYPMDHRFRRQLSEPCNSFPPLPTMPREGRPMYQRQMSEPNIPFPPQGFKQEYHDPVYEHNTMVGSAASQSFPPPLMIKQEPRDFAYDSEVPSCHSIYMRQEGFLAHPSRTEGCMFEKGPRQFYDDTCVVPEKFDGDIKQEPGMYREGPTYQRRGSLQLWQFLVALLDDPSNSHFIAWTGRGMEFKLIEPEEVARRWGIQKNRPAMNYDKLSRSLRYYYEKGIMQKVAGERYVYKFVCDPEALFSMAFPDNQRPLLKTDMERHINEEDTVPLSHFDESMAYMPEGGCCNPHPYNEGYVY
Sequence of ELF1 (P32519 whole entry): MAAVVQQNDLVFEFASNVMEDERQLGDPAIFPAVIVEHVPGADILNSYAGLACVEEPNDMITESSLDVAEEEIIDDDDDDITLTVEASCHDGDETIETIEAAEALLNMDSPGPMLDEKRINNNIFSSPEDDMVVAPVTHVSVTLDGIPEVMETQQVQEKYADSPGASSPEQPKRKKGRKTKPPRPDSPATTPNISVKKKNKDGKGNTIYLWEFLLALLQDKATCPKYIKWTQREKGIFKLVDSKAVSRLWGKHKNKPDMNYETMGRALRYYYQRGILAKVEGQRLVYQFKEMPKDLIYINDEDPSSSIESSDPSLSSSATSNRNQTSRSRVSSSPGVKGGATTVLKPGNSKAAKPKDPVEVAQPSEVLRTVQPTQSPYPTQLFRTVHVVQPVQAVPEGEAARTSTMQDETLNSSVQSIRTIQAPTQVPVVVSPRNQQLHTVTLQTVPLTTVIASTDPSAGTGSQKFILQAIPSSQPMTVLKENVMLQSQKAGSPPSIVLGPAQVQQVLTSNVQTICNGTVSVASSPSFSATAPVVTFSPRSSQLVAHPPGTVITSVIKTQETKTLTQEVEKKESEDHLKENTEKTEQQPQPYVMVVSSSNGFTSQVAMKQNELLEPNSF

In the case of GGTACT, the binding signal in assay [1] is 1.25 fold enrichment (6-mer frequency, TF over GST control); in [2], 1.21 fold enrichment (6-mer frequency, TF over GST control); in assay [3], 1.31 fold enrichment (6-mer frequency, TF over GST control); in assay [4], 1.24 fold enrichment (6-mer frequency, TF over GST control); in assay [5] it was 1.32 fold enrichment (6-mer frequency, TF over GST control); in assay [6], 1.25 fold enrichment (6-mer frequency, TF over GST control). Besides, the binding signal in assay [7] is 1.19 fold enrichment (6-mer frequency, TF over GST control); in [8], 1.15 fold enrichment (6-mer frequency, TF over GST control); in assay [9] it was 1.35 fold enrichment (6-mer frequency, TF over GST control); in assay [10] it was 1.28 fold enrichment (6-mer frequency, TF over GST control); in [11], 1.39 fold enrichment (6-mer frequency, TF over GST control); in [12], 1.05 fold enrichment (6-mer frequency, TF over GST control). Also, the binding signal in assay [13] was 1.24 fold enrichment (6-mer frequency, TF over GST control); in assay [14], 1.24 fold enrichment (6-mer frequency, TF over GST control); in [15], 1.19 fold enrichment (6-mer frequency, TF over GST control); in assay [16], 1.03 fold enrichment (6-mer frequency, TF over GST control); in assay [17], 1.05 fold enrichment (6-mer frequency, TF over GST control); in [18], 1.26 fold enrichment (6-mer frequency, TF over GST control).
